Experimental data published in PubChem BioAssay.
“And” between values parts separate entries of the source, which are not always exact repeats. Equal values may be shown once. Results filed as inconclusive are left out. The source made the active and inactive calls. Rule as the data show it, unless noted: active = inhibition above about 80%; inactive = the rest.

Tests used:
[1] = growth inhibition, single agents and combos, CRL2098, cell-based, BGB or cisplatin IC20 combos, synergistic combos for chromothripsis tumors (AID 1671454); conditions: CRL2098 osteosarcoma cells, drug combinations, stronger effect = higher value;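 also: cells exposed for 96 h before readout; 0% = vehicle DMSO and 100% = killing by high DMSO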
[2] = growth inhibition, single agents and combos, HD-MB03, cell-based, BGB or cisplatin IC20 combos, synergistic combos for chromothripsis tumors (AID 1671455; in the data active = inhibition above about 83%;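 also: 0% = vehicle DMSO and 100% = high DMSO as cytotoxic control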); conditions: HD-MB03 medulloblastoma cells, stronger effect = higher value
[3] = growth inhibition, single agents and combos, UWB1.289, cell-based, BGB or cisplatin combos, synergistic combos for chromothripsis tumors (AID 1671456); conditions: UWB1.289 ovarian carcinoma cells, stronger effect = higher value;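 also: cells exposed to compound for four days; 0% = vehicle DMSO and 100% = killing by high DMSO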
[4] = growth inhibition, single agents and combos, LFS_MB_2R, cell-based, cisplatin combos, synergistic combos for chromothripsis tumors (AID 1671457); conditions: LFS_MB_2R medulloblastoma cells, stronger effect = higher value;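 also: cells exposed to compound for four days before readout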
[5] = UWB1.289_BRCA1 ovarian cancer growth, cell-based, BGB or cisplatin combinations (AID 1671459); conditions: UWB1.289 BRCA1 ovarian carcinoma, drug combinations, stronger effect = higher value
[6] = drug combination toxicity in non-malignant astrocytes – cell-based, BGB or cisplatin IC20 combos, cytotoxicity control for chromothriptic childhood tumor combination screen (AID 1671460); conditions: Human astrocytes, viability inhibition, drug combinations, at 0.5 µM, stronger effect = higher value;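 also: cells exposed to compounds for 96 hours before viability readout; 0% = vehicle and 100% = killing control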
[7] = blockers of polyQ-driven CASP3 activation – cell-based (AID 1583); conditions: polyglutamine-induced caspase-3 activation, cell assay; stronger effect = higher value;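 tested at 10 µM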
[8] = yeast 75Q aggregation reduction – 75Q-TubU reporter (AID 1593); conditions: Yeast 75Q polyglutamine aggregation reporter
[9] = blockers of cytochrome c efflux from mitochondria – biochemical, purified mitochondria (AID 1603); conditions: stronger effect = lower value;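 also: mouse liver mitochondria challenged with calcium chloride; signal normalized to the plate average as 100%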
[10] = polyglutamine aggregate formation blockers (AID 1604); conditions: polyglutamine-induced protein aggregation inhibition assay; stronger effect = higher value; tested at 2.5 µM
[11] = compounds altering circadian rhythm period length – cell-based, LOPAC library, luminescence reporter (AID 2774; call rule not given here;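 also: values are relative to mean of DMSO wells on each plate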); conditions: circadian reporter cells, at 7 µM, actives lie on both sides
[12] = system: Hepatitis C virus NS3 helicase; test: blockers of NS3h binding to ssDNA – biochemical, fluorescence polarization, LOPAC1280 library, primary screen (AID 687035; in the data active = inhibition above about 37%); conditions: Purified HCV NS3 helicase, Cy5-dT15 ssDNA binding fluorescence polarization; stronger effect = higher value; concentration not given here
[13] = compounds altering Cy5-DNA-NS3h complex signal – biochemical, LOPAC1280, artefact control for HCV NS3 helicase inhibitor project (AID 687037; call rule not given here); conditions: Cy5-DNA-NS3h complex fluorescence interference counterscreen
[14] = blockers of cellular phospholipid synthesis – cell-based, LOPAC library, screen 4, primary screen (AID 1347384; call rule not given here); conditions: animal cells, phospholipid biosynthesis inhibition screen; at 10 µM
[15] = molecular target: ATP-dependent translocase ABCB1 (Homo sapiens) (UniProt P08183); test: P-glycoprotein substrate transport blockade – cell-based (AID 377; in the data active = fluorescence slope change above about 50%); conditions: MDR1-expressing cells, fluorescent substrate accumulation slope; stronger effect = higher value; concentration not given here
[16] = measured here: combination with BGB at IC20, at 0.5 µM
[17] = measured here: combination with cisplatin at IC20, at 0.5 µM
[18] = measured here: combo with BGB at IC20, at 0.5 µM
[19] = measured here: combo with cisplatin at IC20, at 0.5 µM
[20] = measured here: inhibition with BGB combination, at 0.05 µM
[21] = measured here: inhibition with cisplatin combination, at 0.05 µM
[22] = measured here: combination with cisplatin, at 0.5 µM
[23] = measured here: combination with cisplatin, at 5 µM
[24] = BGB combination, concentration series, at 5 µM
[25] = cisplatin combination, concentration series, at 5 µM
[26] = measured here: combo with BGB IC20
[27] = measured here: combo with cisplatin IC20

ATP-dependent translocase ABCB1 (Homo sapiens), sequence (P08183 whole entry, looked up): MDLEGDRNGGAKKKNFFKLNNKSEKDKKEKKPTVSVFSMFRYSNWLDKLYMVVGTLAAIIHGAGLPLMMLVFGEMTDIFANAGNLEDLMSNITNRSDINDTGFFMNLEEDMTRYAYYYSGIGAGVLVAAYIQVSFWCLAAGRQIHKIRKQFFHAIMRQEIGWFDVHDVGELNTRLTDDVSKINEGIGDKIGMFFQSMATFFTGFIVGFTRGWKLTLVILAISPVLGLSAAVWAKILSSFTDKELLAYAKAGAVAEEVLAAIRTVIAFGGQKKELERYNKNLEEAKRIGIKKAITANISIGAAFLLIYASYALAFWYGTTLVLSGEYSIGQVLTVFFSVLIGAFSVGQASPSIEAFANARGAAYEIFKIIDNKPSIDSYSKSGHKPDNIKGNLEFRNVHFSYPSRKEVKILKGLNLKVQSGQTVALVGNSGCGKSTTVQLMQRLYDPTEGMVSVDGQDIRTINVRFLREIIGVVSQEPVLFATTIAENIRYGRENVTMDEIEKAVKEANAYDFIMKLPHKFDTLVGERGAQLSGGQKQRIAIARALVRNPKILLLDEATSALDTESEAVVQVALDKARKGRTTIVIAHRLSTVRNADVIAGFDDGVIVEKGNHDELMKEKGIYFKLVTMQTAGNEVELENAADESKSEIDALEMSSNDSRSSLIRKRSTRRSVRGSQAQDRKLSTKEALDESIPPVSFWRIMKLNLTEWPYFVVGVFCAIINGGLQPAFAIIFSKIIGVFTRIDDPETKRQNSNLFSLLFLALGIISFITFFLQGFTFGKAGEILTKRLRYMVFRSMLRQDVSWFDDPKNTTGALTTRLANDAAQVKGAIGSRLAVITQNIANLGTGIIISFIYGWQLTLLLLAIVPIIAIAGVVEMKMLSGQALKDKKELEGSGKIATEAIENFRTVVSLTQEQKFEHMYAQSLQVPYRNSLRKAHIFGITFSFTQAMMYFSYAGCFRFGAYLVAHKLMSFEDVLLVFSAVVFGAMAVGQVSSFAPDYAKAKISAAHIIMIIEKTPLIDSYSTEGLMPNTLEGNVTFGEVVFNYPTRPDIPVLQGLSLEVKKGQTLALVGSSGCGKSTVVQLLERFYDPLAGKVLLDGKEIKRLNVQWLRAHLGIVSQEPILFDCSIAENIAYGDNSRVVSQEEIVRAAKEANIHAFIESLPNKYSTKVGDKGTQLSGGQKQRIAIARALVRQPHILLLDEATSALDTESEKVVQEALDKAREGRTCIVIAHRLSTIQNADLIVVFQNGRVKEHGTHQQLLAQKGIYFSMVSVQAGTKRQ

**Q.** For `COC1C(OC(N)=O)C(O)C(Oc2ccc3c(O)c(NC(=O)c4ccc(O)c(CC=C(C)C)c4)c(=O)oc3c2C)OC1(C)C` (centres undefined), which inhibition ([1]; at 0.5 µM) is on record?
**A.** -21.7% (inactive)

**Q.** What about the inhibition [1, 16] of the same compound?
**A.** -45.3%

**Q.** What about the inhibition [1, 17] of the same compound?
**A.** -25.6%

**Q.** And the inhibition ([2]; at 0.5 µM)?
**A.** -9.35% (inactive)

**Q.** And the inhibition [2, 18]?
**A.** -5.37%

**Q.** And the inhibition [2, 19]?
**A.** -13.3%

**Q.** And the inhibition ([3]; at 0.5 µM)?
**A.** -6.21% (inactive)

**Q.** What about the inhibition [3, 20] of the same compound?
**A.** -33.1%

**Q.** And the inhibition [3, 21]?
**A.** -19.6%

**Q.** What about the inhibition ([4]; at 0.5 µM) of the same compound?
**A.** -20.5% (inactive)

**Q.** What about the inhibition [4, 22] of the same compound?
**A.** -9.82%

**Q.** What about the inhibition [4, 23] of the same compound?
**A.** -11.7%

**Q.** What about the inhibition [5, 24] of the same compound?
**A.** -28.9%

**Q.** And the inhibition ([5]; at 0.5 µM)?
**A.** -15.6% (inactive)

**Q.** And the inhibition [5, 25]?
**A.** -9.79%

**Q.** What about the inhibition [6] of the same compound?
**A.** -3.92% (inactive)

**Q.** What about the inhibition [6, 26] of the same compound?
**A.** 3.16%

**Q.** And the inhibition [6, 27]?
**A.** -8.92%

**Q.** For `N[C@@H](Cc1c[nH]c2ccccc12)C(=O)O`, which inhibition [7] is on record?
**A.** 8.74%

**Q.** What about the score [8] of the same compound?
**A.** 1.61

**Q.** And the cytochrome c release ratio [9]?
**A.** 0.96

**Q.** What about the inhibition of aggregation [10] of the same compound?
**A.** 63.4%

**Q.** What about the period change [11] of the same compound?
**A.** 0.11 h (inactive)

**Q.** What about the inhibition [12] of the same compound?
**A.** 2% (inactive)

**Q.** What about the fluorescence ratio (interference) [13] of the same compound?
**A.** 1 (inactive)

**Q.** What about the outcome [14] of the same compound?
**A.** inactive

**Q.** Which fluorescence slope change [15] does the source give for `C[C@]12CC[C@H]3C(=CCc4cc(O)ccc43)[C@@H]1CCC2=O` here?
**A.** 51.2% (active)

**Q.** Which inhibition [7] does the source give for `CC(=O)NCCc1c[nH]c2ccc(O)cc12` here?
**A.** 26.8%

**Q.** And the score [8]?
**A.** 1.5

**Q.** And the cytochrome c release ratio [9]?
**A.** 0.84

**Q.** And the inhibition of aggregation [10]?
**A.** 31.4%

**Q.** What about the period change [11] of the same compound?
**A.** -0.07 h (inactive)

**Q.** And the inhibition [12]?
**A.** 0% (inactive)

**Q.** What about the fluorescence ratio (interference) [13] of the same compound?
**A.** 1 (inactive)

**Q.** What about the outcome [14] of the same compound?
**A.** inactive

**Q.** With `CC(Oc1ccccc1)C(=O)N[C@@H]1C(=O)N2[C@@H]1SC(C)(C)[C@@H]2C(=O)O` (some centres undefined) as the compound, how does the fluorescence slope change [15] read?
**A.** 56.9% (active)

**Q.** What about the inhibition [7] of the same compound?
**A.** 11.2%

**Q.** What about the score [8] of the same compound?
**A.** 1.4

**Q.** And the cytochrome c release ratio [9]?
**A.** 1.15

**Q.** And the inhibition of aggregation [10]?
**A.** 78.9%

**Q.** For `COc1ccc(C(Cl)=C(c2ccc(OC)cc2)c2ccc(OC)cc2)cc1`, which fluorescence slope change [15] is on record?
**A.** 9.3% (inactive)

**Q.** Which fluorescence slope change [15] does the source give for `C=C1CC[C@H](O)C/C1=C/C=C1\CCC[C@]2(C)[C@@H]([C@H](C)/C=C/[C@H](C)C(C)C)CC[C@@H]12` here?
**A.** 66.6% (active)

**Q.** For `O=C(O)c1cc2cc(Cc3cccnc3)ccc2o1`, which inhibition [7] is on record?
**A.** 22.5%

**Q.** And the score [8]?
**A.** 1.36

**Q.** And the cytochrome c release ratio [9]?
**A.** 1.03

**Q.** And the inhibition of aggregation [10]?
**A.** 1.59%

**Q.** What about the period change [11] of the same compound?
**A.** 0.065 h (inactive)

**Q.** What about the inhibition [12] of the same compound?
**A.** -2% (inactive)

**Q.** And the fluorescence ratio (interference) [13]?
**A.** 1 (inactive)

**Q.** What about the outcome [14] of the same compound?
**A.** inactive

**Q.** Which outcome [14] does the source give for `COc1ccc(-c2cc(=O)c3c(O)c(OC)c(OC)cc3o2)cc1O` here?
**A.** inactive

**Q.** For `CN1[C@@H]2CC[C@H]1CC(OC(=O)[C@H](CO)c1ccccc1)C2` (some centres undefined), which fluorescence slope change [15] is on record?
**A.** 17.8% (inactive)

**Q.** Which results are given for `C[C@@H]1O[C@@H](O[C@H]2[C@H](Oc3cc(O)c4c(c3)O[C@H](c3ccc(O)cc3)CC4=O)O[C@H](CO)[C@@H](O)[C@@H]2O)[C@H](O)[C@H](O)[C@H]1O`?
**A.** fluorescence slope change [15]: 21.6% (inactive); inhibition [7]: -1.5%; score [8]: 1.92; cytochrome c release ratio [9]: 1.05; inhibition of aggregation [10]: 82.5%

**Q.** For `C[C@H]1[C@H]2CC[C@H]3[C@@H]4CC=C5C[C@@H](N(C)C)CC[C@]5(C)[C@H]4CC[C@]23CN1C`, which fluorescence slope change [15] is on record?
**A.** 56.7% (active)

**Q.** With `O=C(/C=C/c1ccc(O)c(O)c1)O[C@@H]1C[C@](O)(C(=O)O)C[C@@H](O)[C@H]1O` as the compound, how does the fluorescence slope change [15] read?
**A.** 18.7% (inactive)

**Q.** With `COc1cc(C2c3cc4c(cc3C(OC3OC5COC(C)OC5C(O)C3O)C3COC(=O)C23)OCO4)cc(OC)c1O` (centres undefined) as the compound, how does the inhibition ([1]; at 0.5 µM) read?
**A.** -81.8% (inactive) and -42.5% (inactive)

**Q.** And the inhibition [1, 16]?
**A.** -58% and -65.7%

**Q.** What about the inhibition [1, 17] of the same compound?
**A.** -127% and -42.7%

**Q.** What about the inhibition ([2]; at 0.5 µM) of the same compound?
**A.** 58.9% (inactive) and 63.9% (inactive)

**Q.** What about the inhibition [2, 18] of the same compound?
**A.** 56.6% and 69.3%

**Q.** And the inhibition [2, 19]?
**A.** 64.2% and 61.2%

**Q.** And the inhibition ([3]; at 0.5 µM)?
**A.** -3.51% (inactive) and 0.59% (inactive)

**Q.** What about the inhibition [3, 20] of the same compound?
**A.** 2.23% and -16.8%

**Q.** And the inhibition [3, 21]?
**A.** -32.6% and -11.7%

**Q.** And the inhibition ([4]; at 0.5 µM)?
**A.** -20.7% (inactive) and -2.13% (inactive)

**Q.** What about the inhibition [4, 22] of the same compound?
**A.** -26.1% and 1.95%

**Q.** And the inhibition [4, 23]?
**A.** -15.5% and -45.8%

**Q.** What about the inhibition [5, 24] of the same compound?
**A.** 13% and 11.6%

**Q.** And the inhibition ([5]; at 0.5 µM)?
**A.** -8.08% (inactive) and 2.75% (inactive)

**Q.** And the inhibition [5, 25]?
**A.** -5.18% and 30.7%

**Q.** What about the inhibition [6] of the same compound?
**A.** 37.7% (inactive) and 21.4% (inactive)

**Q.** And the inhibition [6, 26]?
**A.** 41.3% and 27.7%

**Q.** What about the inhibition [6, 27] of the same compound?
**A.** 11.1% and -19.1%

**Q.** With `CC1CCCC(C)N1NC(=O)c1ccc(Cl)c(S(N)(=O)=O)c1` (centres undefined) as the compound, how does the inhibition [7] read?
**A.** 16.7%

**Q.** And the score [8]?
**A.** 1.67

**Q.** What about the cytochrome c release ratio [9] of the same compound?
**A.** 0.96

**Q.** And the inhibition of aggregation [10]?
**A.** 25.5%

**Q.** With `CN(C)CC/C=C1/c2ccccc2Sc2ccc(Cl)cc21` as the compound, how does the fluorescence slope change [15] read?
**A.** 115% (active)

**Q.** For `CO/N=C(\C(=O)N[C@@H]1C(=O)N2C(C(=O)O)=C(CSc3nc(=O)c(O)nn3C)CSC12)c1csc(N)n1` (some centres undefined), which period change [11] is on record?
**A.** 0.08 h (inactive)

**Q.** With `COC(=O)[C@H]1[C@H]2C[C@H]3c4[nH]c5ccccc5c4CCN3C[C@@H]2CC[C@@H]1O` as the compound, how does the fluorescence slope change [15] read?
**A.** 53.3% (active)
